From PubChem BioAssay AID488890 (Southern Research Specialized Biocontainment Screening …, 2010)
The campaign covered roughly 320,000 compounds. About 1,300 (0.41%) were called active. Another 3% or so got no clear call; they are omitted. The rule behind the calls is not given here. The list is a sample of the results. Entries with a potency or affinity are not part of this list.

assay: growth inhibition of non-replicating M. tuberculosis (AID 488890); conditions: Mycobacterium tuberculosis non-replicating, at 25 µM, stronger effect = higher value;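 note: plate controls were DMSO cells for no effect and high antibiotic wells for full effect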

| Structure (SMILES) | inhibition |
| --- | --- |
| CCOC(=O)c1cccc(-n2cccc2/C=C2\NC(=O)N(CC(=O)O)C2=O)c1 | -4.64% |
| CC(NC(=O)C1CCC(CNS(=O)(=O)c2ccccc2)CC1)c1ccc2c(c1)OCCO2 (centres undefined) | 0.52% |
| CC(=O)Nc1ccccc1Sc1ccccc1 | -2.8% |
| N#CCC(CNc1ncc(C(F)(F)F)cc1Cl)OC(=O)c1ccc(Cl)cc1 (centres undefined) | 27% |
| CC(C)(C)N(Cc1ccccc1)C(=O)COC(=O)c1ccc([N+](=O)[O-])o1 | 4% |
| CN(Cc1ccccc1)C(=O)c1ccco1 | 14.6% |
| Cc1cc(NC(=O)CSc2nncn2N)no1 | -18% |
| COCc1cc(=O)[nH]c(Nc2nc3ccc(C)cc3o2)n1 | -3.8% |
| COC(=O)Cc1cc(=O)[nH]c(Nc2nc3ccccc3o2)n1 | 69% |
| COc1cc(C(=O)NCCCNc2nc3c(C)cc(C)cc3cc2C#N)cc(OC)c1OC | 40.9% |
| Cc1[nH]n(-c2ccccc2)c(=O)c1N=Nc1cccc(Cl)c1 | 1.75% |
| Cc1[nH]n(-c2ccccc2)c(=O)c1N=Nc1ccc(Cl)cc1 | 22% |
| COc1ccccc1C(=O)COC(=O)c1ccccc1O | 26.5% |
| COc1ccc(OC)c(C(=O)COC(=O)c2ccccc2O)c1 | 51.8% |
| COc1ccc(/C=N/NC(=O)c2c(Br)cnn2C)c2ccccc12 | 8.73% |
| Cc1cccc(CCNC(=O)Cn2ncc3c([nH]c4ccccc43)c2=O)c1 | 3.21% |
| COc1ccc(NC(=O)CNC(=O)C23CC4CC(CC(C4)C2)C3)c(OC)c1 | 7.13% |
| COc1ccc(C(=O)NNC(=O)C23CC4CC(CC(C4)C2)C3)c(OC)c1 | 1.7% |
| Cc1cc(C)c2sc(N(CCCN(C)C)C(=O)CN3C(=O)c4ccccc4C3=O)nc2c1 | 16.6% |
| COc1cccc(NC(=O)C2C3C=CC(O3)C2C(=O)NCc2cccnc2)c1 (centres undefined) | 7.86% |
| Cc1nc2ccc(NC(=O)c3ccc(Cl)c([N+](=O)[O-])c3)cc2s1 | -1.87% |
| Cc1nc2ccc(NC(=O)c3ccc([N+](=O)[O-])cc3)cc2s1 | 41.2% |
| COc1cc(-c2c(C#N)c(N)nc3c2c(C)nn3-c2ccc(C)c(C)c2)cc(OC)c1OC | 20.3% |

| Structure (SMILES) | inhibition |
| --- | --- |
| COc1ccccc1Nc1c([N+](=O)[O-])cncc1[N+](=O)[O-] | 55.7% |
| Cc1ccccc1Nc1c([N+](=O)[O-])cncc1[N+](=O)[O-] | 76% |
| CCN(CC(=O)NCc1ccc(F)cc1)C(=O)c1ccc2c(c1)OCO2 | -2% |
| COc1ccc(C(=O)N2CCN(C)C(=O)[C@@H]2C)cc1OC1CCN(C(C)C)CC1 | -16.1% |
| CCn1c(O)c(C=NC2CCCC2)sc1=S | -4.02% |
| Oc1ccc(C=NC2CCCCC2)c(O)c1 | -6.4% |
| COCCOC(=O)c1c(C)oc2ccc(OC(=O)c3c(OC)cccc3OC)cc12 | 0.6% |
| CCOC(=O)Oc1ccc2oc(C)c(C(=O)OCCOC)c2c1 | 61.6% |
| CC(Oc1cc(Cl)ccc1Cl)C(=O)N/N=C\c1ccnn1C (centres undefined) | 10.1% |
| CC1CCC(C(C)C)C(OC(=O)C[n+]2cc(-c3ccc(Cl)cc3)n3c2CCC3)C1 (centres undefined) | 49.4% |
| O=C(C[n+]1cc(-c2ccc(Cl)cc2)n2c1CCCCC2)c1ccccc1 | -12.8% |
| Cn1c(SC2=CS(=O)(=O)c3ccccc32)nc2ccccc21 | 58% |
| Cc1cc(C)nc(SC2=CS(=O)(=O)c3ccccc32)n1 | -0.38% |
| CSc1nnc(-c2ccccc2)o1 | 17.4% |
| O=C(O)CSc1nnc(-c2ccccc2)o1 | -5.91% |
| CC(C)c1ccc(N(C(=O)c2snc(C(N)=O)c2N)C(C(=O)NC2CCCC2)c2ccncc2)cc1 (centres undefined) | 15.7% |
| COc1ccccc1-c1cc(C(F)(F)F)nc(NCc2cccs2)n1 | 13.2% |
| Cc1ccc(C(=O)N/C(=C\c2cn(C)c3ccccc23)C(=O)OCCN(C)C)cc1 | 1.18% |
| CCOC(=O)C1CCN(C(=O)C(C)Oc2ccc(C(=O)c3ccccc3)cc2)CC1 (centres undefined) | 28.6% |
| COc1cc(-c2ccc3oc(-c4ccsc4)cc(=O)c3c2)cc(OC)c1OC | 72.1% |
| Cc1ncc([N+](=O)[O-])n1CC(=O)Nc1ccc(F)cc1F | -8.21% |
| CN(Cc1ccccc1)C(=O)Nc1ccc(Cl)cc1 | 48.8% |
| O=C1N=c2ccccc2=C1c1sc(=S)n(Cc2ccccc2Cl)c1O | -18.1% |

| Structure (SMILES) | inhibition |
| --- | --- |
| CCOC(=O)c1ccc(-n2nc(C)cc2C)cc1 | 13.4% |
| Cc1cc(C)n(-c2ccc(C(=O)OC(C)C)cc2)n1 | 5.09% |
| CCOc1cc2c(cc1OCC)-n1cccc1C(c1ccccc1F)NC2 (centres undefined) | 19.4% |
| CS(=O)(=O)Cc1ccc(C(=O)N2CCCC2c2cccs2)cc1 (centres undefined) | 0.57% |
| O=C(NC1CCCc2c1cnn2-c1cc(F)cc(F)c1)c1ccncc1 (centres undefined) | 4.39% |
| O=C(NC1CCCc2c1cnn2-c1cc(F)cc(F)c1)c1ccccn1 (centres undefined) | 25.6% |
| CC(C)(C)OC(=O)NCCc1n[nH]c(=S)o1 | -4.45% |
| CSc1nc(O)c(N=Nc2ccc(F)cc2F)c(=O)[nH]1 | 13.2% |
| O=C(CSc1nnc(CNC(=O)c2ccco2)o1)c1ccccc1 | 17.8% |
| CCSc1nnc([C@@H](N)Cc2ccccc2)o1 | 4.66% |
| CCSc1nnc(C(N)Cc2ccccc2)o1 (centres undefined) | 42.5% |
| O=C(CSc1nnc(CNC(=O)c2ccco2)o1)Nc1ccccc1 | -9.27% |
| CN1CCN(c2ccc(NC(=O)COc3cccc4ccccc34)cc2)CC1 | 47.4% |
| COc1ccc(C2Sc3nncn3N2Cc2ccc(C#N)cc2)cc1 (centres undefined) | 0.03% |
| C[C@H](NC(=O)OCc1ccccc1)c1nnc([C@H](C)NC(=O)OCc2ccccc2)o1 | 4.86% |
| C[C@H](NC(=O)OCc1ccccc1)C(=O)NNC(=O)[C@H](C)NC(=O)OCc1ccccc1 | 2.12% |
| Cc1ccc(C(=O)NNC(=O)CCC(=O)Nc2cc(C)on2)cc1 | 3.14% |
| CC(C)NC(=O)COc1ccc(OCc2ccccc2)cc1 | 62.9% |
| CCOCC(=O)Nc1ccc(OCc2ccccc2)cc1 | 17.7% |
| Cc1nc(SCCc2ccccc2)[nH]c(=O)c1C | 49.5% |
| CC1=C(C(=O)Nc2ccc(C)cc2C)C(c2ccc(C)o2)NC(=O)N1 (centres undefined) | -0.04% |
| COc1cccc(C(=O)CN(C(=O)c2ccc(Cl)cc2Cl)N2C(=O)c3ccccc3C2=O)c1 | -6.55% |
| O=C(O)c1ccc(CNCc2ccc(Cl)cc2)cc1 | 9.88% |

| Structure (SMILES) | inhibition |
| --- | --- |
| Cn1cnc([N+](=O)[O-])c1Cl | -10.2% |
| Cc1cccc(Sc2c([N+](=O)[O-])ncn2C)c1 | 22.6% |
| N#Cc1ccc(OCC(=O)NCCN2CCOCC2)cc1 | 2.06% |
| CCOC(=O)C1(CCc2ccccc2)CCN(Cc2cnc(N(C)C)s2)CC1 | 3.68% |
| Clc1ccccc1CSc1nncn1NC/C=C/c1ccccc1 | 19.6% |
| CC(C(=O)NC1CCCc2ccccc21)N1C(=O)C2CCCCC2C1=O (centres undefined) | -6.5% |
| COc1ccc(NC(=O)NCCN2CCN(c3cccc(Cl)c3)CC2)cc1 | 31.4% |
| COc1ccc(N2CCN(CCCNC(=O)Nc3ccccc3)CC2)cc1 | 38.1% |
| CC1(C)CC(=O)C2=C(C1)N(c1ccc(F)cc1)C(=O)C2(O)C(F)(F)F (centres undefined) | -0.41% |
| Cc1cc(C(=O)Nn2cnc3ccccc3c2=O)ccc1[N+](=O)[O-] | -2.65% |
| Cn1c(=O)c([N+](=O)[O-])c(NCCc2ccccc2)c2ccccc21 | 30.3% |
| CC(C)c1c(C(=O)N/N=C/c2ccc(OCc3ccc(F)cc3)cc2)nnn1-c1nonc1N | 1.61% |
| CCCOc1ccc(C(=O)C(c2ccccc2)N2CCOCC2)cc1 (centres undefined) | 33.3% |
| CN(C)CC(c1ccccc1)c1ccccc1 | -13.3% |
| CCCCOc1ccc(C(O)C(CN2CCCCC2)c2ccccc2)cc1 (centres undefined) | 12.8% |
| CCOc1ccc(C(O)C(CN2CCOCC2)c2ccccc2)cc1 (centres undefined) | -1.32% |
| CCC(C(=O)c1ccc(O)cc1)c1ccccc1 (centres undefined) | 21.7% |
| CC(CN1CCCC1)OC(=O)C(c1ccccc1)c1ccccc1 (centres undefined) | 10.8% |
| CCOc1ccc(C(=O)C(c2ccccc2)N2CCOCC2)cc1 (centres undefined) | 56.8% |
| CCOC(=O)C(CN1CCCC1)c1ccccc1 (centres undefined) | 4.41% |
| CCCCN(C(=O)Cc1ccc2c(c1)OCCO2)c1c(N)n(CCC)c(=O)[nH]c1=O | -17.1% |
| O=C(NCC(=O)N1CCN(C(c2ccccc2)c2ccccc2)CC1)c1ccc(Br)o1 | 13.5% |
| CCOc1ccc2nc(SCC(=O)N3CCN(C(=O)c4ccco4)CC3)sc2c1 | 28.7% |

| Structure (SMILES) | inhibition |
| --- | --- |
| C/C(=N/NC(=O)c1cnccn1)c1ccncc1 | -12.7% |
| Cc1nc(Cl)c(S(N)(=O)=O)c(C)c1Cl | -6.51% |
| CC(C)Sc1nc2[nH]ncc2c(=O)[nH]1 | -7.65% |
| O=C(NCCO)c1ccc2c(c1)S(=O)(=O)c1ccccc1C2=O | -6.47% |
| Cc1ccc(S(=O)(=O)NC(=O)c2ccccc2F)cc1 | -3.32% |
| CCCOc1cccc(C(=O)NCCNC(=O)c2ccco2)c1 | -5.82% |
| N#Cc1ccccc1Cn1c(=O)n(CCC(=O)NCc2ccco2)c(=O)c2ccccc21 | 0.99% |
| CCC1(CC)C(=O)NN(c2ccccc2)C1=O | -21.9% |
| O=C(CCNC(=O)Cn1ccc2ccccc2c1=O)NCCN1CCc2ccccc2C1 | 19.7% |
| O=C(C1=NN[C@@H]2C(=O)N(c3cccc(C(F)(F)F)c3)C(=O)[C@H]12)c1ccc2ccccc2n1 | -0.67% |
| COc1ccc(C(=O)C(c2ccccc2)N2CCOCC2)cc1 (centres undefined) | 18.6% |
| COc1ccc(C(O)(C2CCCCC2)C(CN2CCCC2)c2ccccc2)cc1 (centres undefined) | 47% |
| COc1ccc(C2C(C(=O)N3CCN(c4ccccc4)CC3)c3ccccc3C(=O)N2C)cc1 (centres undefined) | 16.5% |
| Cc1ccc(S(=O)(=O)N2CCCCC2C(=O)Nc2ccc(N(C)C)cc2)cc1 (centres undefined) | 20% |
| CCOC(=O)C(=O)Nc1cc(C)nn1-c1nc2ccccc2[nH]1 | 73.2% |
| Cc1cc(Nc2ccccc2)n(-c2ccc(Br)cc2)n1 | 66.6% |
| Cc1cc(NC(=O)c2ccc(F)cc2F)n(-c2nc3ccccc3[nH]2)n1 | 14.7% |
| Cc1cc(NC(=O)c2cccs2)n(-c2nc3ccccc3[nH]2)n1 | 76.4% |
| Cc1cc(Nc2ccccc2)n(-c2ccccc2)n1 | 6.71% |
| COc1cccc(OC)c1C(=O)Nc1cc(C)nn1-c1nc2ccccc2[nH]1 | 20.1% |
| Cc1cc(NC(=O)c2c(F)cccc2F)n(-c2nc3ccccc3[nH]2)n1 | 76.6% |
| Cc1cc(NC(=O)c2ccccc2)n(-c2nc3ccccc3[nH]2)n1 | 49.6% |
